Test results: ChEMBL document CHEMBL1201862, “PubChem BioAssay data set” (2004); call rule not given here
Only a part of the results of these assays is listed, not drawn at random.

Biological target: Huntingtin (Homo sapiens) (UniProt P42858)
Assay: qHTS Assay Multiplex Screening to Identify Dual Action Probes in a Cell Model of Huntington: Cytoprotection (Protease release). [Related pubchem assays: 1482, 1471, 1688 ]
Format: functional

Chain of Huntingtin (Homo sapiens) (P42858 whole entry): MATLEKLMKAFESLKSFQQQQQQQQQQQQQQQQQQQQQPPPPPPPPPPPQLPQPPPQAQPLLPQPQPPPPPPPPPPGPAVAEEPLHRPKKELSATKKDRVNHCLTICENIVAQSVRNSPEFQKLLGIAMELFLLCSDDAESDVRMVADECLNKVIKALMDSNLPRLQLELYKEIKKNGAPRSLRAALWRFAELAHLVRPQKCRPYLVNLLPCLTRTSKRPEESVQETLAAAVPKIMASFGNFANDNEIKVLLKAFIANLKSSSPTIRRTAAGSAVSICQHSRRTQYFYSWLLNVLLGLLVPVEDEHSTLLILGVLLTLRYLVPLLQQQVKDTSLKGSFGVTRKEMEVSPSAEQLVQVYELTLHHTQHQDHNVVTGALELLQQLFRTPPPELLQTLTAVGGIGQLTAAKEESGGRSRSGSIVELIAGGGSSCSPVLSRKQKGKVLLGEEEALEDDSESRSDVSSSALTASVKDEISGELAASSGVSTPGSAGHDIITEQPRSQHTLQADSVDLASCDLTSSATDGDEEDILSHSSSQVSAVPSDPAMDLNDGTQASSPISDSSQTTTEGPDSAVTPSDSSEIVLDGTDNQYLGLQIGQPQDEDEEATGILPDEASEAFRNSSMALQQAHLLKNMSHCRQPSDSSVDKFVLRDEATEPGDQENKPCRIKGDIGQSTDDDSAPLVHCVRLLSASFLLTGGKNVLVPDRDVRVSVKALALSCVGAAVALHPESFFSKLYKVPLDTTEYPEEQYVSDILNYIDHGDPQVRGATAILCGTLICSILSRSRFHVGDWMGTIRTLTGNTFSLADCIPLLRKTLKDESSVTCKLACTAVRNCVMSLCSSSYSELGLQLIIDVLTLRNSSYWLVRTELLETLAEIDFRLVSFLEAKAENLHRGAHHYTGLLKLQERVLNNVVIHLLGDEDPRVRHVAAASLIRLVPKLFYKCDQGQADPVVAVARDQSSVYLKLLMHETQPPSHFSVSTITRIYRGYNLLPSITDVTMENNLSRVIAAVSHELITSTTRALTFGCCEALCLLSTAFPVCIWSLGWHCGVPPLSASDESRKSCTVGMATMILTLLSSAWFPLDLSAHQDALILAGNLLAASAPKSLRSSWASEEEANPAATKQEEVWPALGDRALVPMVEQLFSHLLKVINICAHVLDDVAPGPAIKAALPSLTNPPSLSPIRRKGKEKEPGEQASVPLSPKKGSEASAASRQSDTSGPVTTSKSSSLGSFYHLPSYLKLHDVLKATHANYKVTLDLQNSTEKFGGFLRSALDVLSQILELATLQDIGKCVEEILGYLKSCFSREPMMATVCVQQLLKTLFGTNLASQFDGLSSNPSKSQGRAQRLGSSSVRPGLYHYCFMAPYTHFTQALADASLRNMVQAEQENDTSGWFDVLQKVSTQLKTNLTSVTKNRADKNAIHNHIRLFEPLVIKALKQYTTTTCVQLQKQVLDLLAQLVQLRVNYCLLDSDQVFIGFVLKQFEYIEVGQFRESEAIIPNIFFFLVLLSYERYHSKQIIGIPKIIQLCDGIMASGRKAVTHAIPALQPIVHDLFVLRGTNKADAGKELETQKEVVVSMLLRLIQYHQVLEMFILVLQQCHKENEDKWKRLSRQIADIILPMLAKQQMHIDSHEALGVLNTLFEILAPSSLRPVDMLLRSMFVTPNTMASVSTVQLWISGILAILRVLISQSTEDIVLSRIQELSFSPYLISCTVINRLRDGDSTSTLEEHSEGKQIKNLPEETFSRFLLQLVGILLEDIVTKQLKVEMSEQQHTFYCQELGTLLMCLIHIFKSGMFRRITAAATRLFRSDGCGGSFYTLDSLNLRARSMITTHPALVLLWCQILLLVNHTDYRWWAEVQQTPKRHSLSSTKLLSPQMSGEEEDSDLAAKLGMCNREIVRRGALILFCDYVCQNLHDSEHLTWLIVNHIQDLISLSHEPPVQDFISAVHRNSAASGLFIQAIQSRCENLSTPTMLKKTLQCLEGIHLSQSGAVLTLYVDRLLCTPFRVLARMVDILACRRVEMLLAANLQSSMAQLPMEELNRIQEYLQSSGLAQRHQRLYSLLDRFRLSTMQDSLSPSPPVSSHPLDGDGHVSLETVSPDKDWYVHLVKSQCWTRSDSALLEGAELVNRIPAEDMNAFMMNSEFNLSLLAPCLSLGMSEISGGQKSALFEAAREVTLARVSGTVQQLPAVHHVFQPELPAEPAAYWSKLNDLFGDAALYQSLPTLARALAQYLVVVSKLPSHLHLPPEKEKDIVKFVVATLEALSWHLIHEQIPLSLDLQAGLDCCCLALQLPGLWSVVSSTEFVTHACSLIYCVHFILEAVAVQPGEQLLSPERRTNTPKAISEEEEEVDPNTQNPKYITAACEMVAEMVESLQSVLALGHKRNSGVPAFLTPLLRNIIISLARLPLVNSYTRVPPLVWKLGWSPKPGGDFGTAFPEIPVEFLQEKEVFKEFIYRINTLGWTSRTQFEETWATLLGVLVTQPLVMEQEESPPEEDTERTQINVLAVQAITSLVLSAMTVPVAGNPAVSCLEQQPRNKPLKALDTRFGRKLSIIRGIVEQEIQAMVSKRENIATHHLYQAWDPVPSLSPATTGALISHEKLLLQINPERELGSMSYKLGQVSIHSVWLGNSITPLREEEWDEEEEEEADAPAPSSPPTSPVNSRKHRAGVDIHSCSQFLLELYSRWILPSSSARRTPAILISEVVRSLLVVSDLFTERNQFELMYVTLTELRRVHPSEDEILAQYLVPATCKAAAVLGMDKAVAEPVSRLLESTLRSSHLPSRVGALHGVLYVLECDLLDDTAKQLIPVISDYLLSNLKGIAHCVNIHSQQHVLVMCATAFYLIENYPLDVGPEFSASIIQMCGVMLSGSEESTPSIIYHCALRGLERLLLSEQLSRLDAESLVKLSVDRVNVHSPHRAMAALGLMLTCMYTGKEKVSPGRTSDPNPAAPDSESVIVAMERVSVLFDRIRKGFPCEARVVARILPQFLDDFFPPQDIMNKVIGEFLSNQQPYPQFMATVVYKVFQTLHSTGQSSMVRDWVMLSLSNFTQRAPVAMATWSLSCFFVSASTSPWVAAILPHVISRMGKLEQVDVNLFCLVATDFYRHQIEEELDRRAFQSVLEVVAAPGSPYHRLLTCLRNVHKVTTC

## COC[C@@H]([C@H](O)[C@H](O)C(=O)NCC[C@H](C)c1nc(/C=C/C[C@@H]2O[C@]3(C[C@@H](O)[C@@H]2C)O[C@H]([C@H](C[C@H](O)[C@H](C)[C@H](O)[C@H](C)/C=C(C)/C(C)=C/C=C/C(C)=C\C#N)OC)[C@H](OP(=O)(O)O)C3(C)C)co1)N(C)C
  Potency: 1.12 µM (active)
